# Source: PubChem (National Center for Advancing Translational Sciences (NCATS))
# AMA1 RON2 block = disrupts binding of P. falciparum AMA1 to RON2; AlphaScreen AMA1-biotinylated RON2 peptide binding; Potency, µM (series often up to 58.2 µM), inactives show top-dose activity change, negative = inhibition, hits mostly inhibitors; 360,000 tested, 0.2% active; AID 720542;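 also: 0% = vehicle wells and -100% = peptide control; nearly all actives have a fitted effect of over 45% in size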
#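 AMA1 (3D7) with his tag at 25 nM final met compounds first, then biotinylated RON2 peptide at 25 nM; detection used donor plus acceptor beads, 10 µg/mL apiece, read by AlphaScreen after 30 min at room temperature.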
# Pf growth 48h = inhibits P. falciparum growth in the first generation, 48 h | P. falciparum luciferase growth in erythrocytes, 48 h | Potency, µM (highest dose often 28.7 µM), inactives show top-dose activity change, negative = inhibition, actives largely listed as inhibitors | 310,000 tested, 5.9% active; also: % is scaled to controls: 0 for no effect and ±100 for the full control effect
#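 Luciferase-expressing parasites in RBCs, 2% Hct / 0.1% parasitemia final; RPMI 1640 + 0.5% Albumax; 37 C, 5% CO2, one generation; luminescence read-out, lower signal = inhibition.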
# Pf growth 96h = P. falciparum growth inhibition at 96 hour, primary screen for plastid delayed-death inhibitors. AID 504834. 320,000 tested, 6.9% active. P. falciparum luciferase reporter growth, 96 h. Potency, µM (highest dose often 28.7 µM), for the others: at the top dose activity change, negative = inhibition, hits mostly inhibitors; also: % is scaled to controls: 0 for no effect and ±100 for the full control effect
#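 Two parasite generations (96 h, 37 C, 5% CO2) of compound exposure in infected erythrocytes (0.05% parasitemia, 2% hematocrit). Luciferase-reporter P. falciparum; decreased luminescence indicates inhibited growth, aimed at apicoplast-acting delayed death.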
# SARS PLP yeast = blocks SARS-CoV papain-like protease in a yeast assay; S. cerevisiae expressing SARS-CoV PLpro, growth rescue; Potency, µM (top dose mostly 32.9 µM), for the others: at the highest dose activity, positive = growth rescue, hits mostly activators; 330,000 tested, 0.19% active; calls by dose curve; also: 0% is about no effect; nearly all actives have a fitted effect of over 55% in size
# * marks the source's active call; other numbers are inactive results; ? = inconclusive; . = no result shown; ! = repeats disagree; [ ] = dose if it differs, or a comment. A selection: hits, their analogues and other compounds. The true share with any hit is near 9.4%. Unless noted, calls follow the shape of the dose curve; as a rule, active = well fitted curve in the direction sought with a large enough effect; inconclusive = small, poorly fitted or top-dose-only effect, or another doubt; inactive = no such curve, though single readings can be large; an effect the other way counts as inactive or inconclusive. Potency is read from the fitted curve at half-maximal effect.
SMILES,AMA1 RON2 block,Pf growth 48h,Pf growth 96h,SARS PLP yeast
COc1cccc(CN2CC(C(=O)NCCCc3ccc(C)cc3)CCC2=O)c1 (stereo not drawn),-14.1%,-6.5%,34.2%,5.3%
O=C(c1cc(Br)ccc1Cl)N1CCN(c2ccccn2)CC1,-1.2%,-3.5%,-11.8%,-6.4%
COc1cc([C@@H]2c3cc4c(cc3[C@@H](O)[C@@H](CO)[C@@H]2CO)OCO4)cc(OC)c1O[Si](C)(C)C(C)(C)C,.,9.28µM*,?,-4.2%
COc1ccc(C(=O)c2ccc(OC)c(OC)c2)cc1OC,-13.5%,-8.1%,24.4%,-6.5%
CC(=O)Nc1cccc2c1C(=O)N(c1ccc(OC(C)=O)cc1)C2=O,-1.0%,4.2%,2.62µM*,-0.3%
Cc1ccc(C(=O)N2c3ccccc3N(Cc3ccccc3)C(=O)C2(C)C)cc1,-3.9%,11.7µM*,7.38µM*,-36.0%
O=C(Nc1ccccc1O)c1ccc(Cl)cc1,-6.7%,5.86µM*,?,-21.1%
Cc1cccc(Cn2c(=O)c3c(nc4n3CCCN4Cc3ccccc3)n(C)c2=O)c1,7.3%,13.1µM*,.,1.8%
O=C(CNS(=O)(=O)c1ccccc1)OCC(=O)c1ccc(F)cc1,20.2%,19.5%,?,-2.6%
C/C(=N\NC(=O)c1cc(C)nc2ccccc12)c1ccco1,5.8%,?,-41.9%[5.75 µM],1.1%
Cn1c(SCC(=O)N2CCCc3ccccc32)nnc1-c1c[nH]c2ccccc12,15.0%,13.1µM*,-11.6%,1.3%
COc1ccccc1CNCc1ccc(OC)c2ccccc12,-13.3%,.,.,.
O=C(Cc1ccccc1)NCC(=O)N/N=C/c1ccc([N+](=O)[O-])s1,12.1%,?,5.22µM*,1.5%
CCCC(C(=O)Nc1ccncc1)c1ccccc1 (stereo not drawn),26.1%,?,2.94µM*,-3.8%
O=C(c1ccccc1Cl)N(C(=O)c1ccccc1Cl)c1nccc(-c2cccs2)n1,14.5%,13.6%,7.9%,15.3%
Cn1c(=O)c2cn3c(c2n(C)c1=O)C(c1ccccc1)CC(c1ccccc1)=N3 (stereo not drawn),6.1%,?,11.1%,.
CCOC(=O)c1c(C)[nH]c(C(=O)OCC(=O)N2CCN(S(=O)(=O)c3ccc(C)cc3C)CC2)c1C,3.9%,14.7µM*,7.38µM*,10.2%[6.58 µM]
COC(=O)C1=C(c2ccc3ccccc3c2)C[C@@H]2CC[C@H]1N2C(=O)NCc1ccc(F)cc1,-7.0%,8.28µM*,?,-4.0%
CCN(CC)Cc1c[nH]c2ccccc12,-2.9%,?,8.28µM*,-25.7%
Cc1ccc(C(OCC(O)CN2CCCCC2CO)c2ccccc2)cc1 (stereo not drawn),-19.0%,?,1.65µM*,12.5%
CC(C)NCC(O)c1ccccc1Cl (stereo not drawn),.,7.57µM*,12µM*,.
Cc1ccc2nc(C3CCN(S(=O)(=O)c4ccc5ccccc5c4)CC3)[nH]c2c1,-3.4%,?,?,.
CCC(CO)Nc1ncnc2onc(-c3ccc(F)cc3)c12 (stereo not drawn),-0.6%,6.2%,-22.6%,0.4%
COc1ccccc1N(CC(O)Cn1c2ccccc2c2ccccc21)S(=O)(=O)c1ccccc1 (stereo not drawn),-15.4%,11.7µM*,10.4µM*,-11.3%
O=C(OC1CCCCC1)c1ccc(NC(=O)C2CCCCC2)cc1,11.8%,.,11.7µM*,-6.0%
SMILES,AMA1 RON2 block,Pf growth 48h,Pf growth 96h,SARS PLP yeast
CCCCNC(=O)CCn1nc(-c2ccccc2)ccc1=O,18.3%,17.4%,?,7.3%
CCOc1ccc(C(C)NC(=S)NCc2ccc(Cl)cc2)cc1 (stereo not drawn),4.1%,?,5.22µM*,-0.1%
COCCCN1C(=O)c2ccc(C(=O)Nc3ccccc3Cl)cc2C1=O,8.9%,-1.5%[0.00184 µM],?,-0.1%
Oc1ccc(NCc2ccc(OCc3ccccc3)cc2)cc1,42.1%,1.2%[0.00184 µM],2.8%,-4.3%
CC(NC(=O)CN(C)CC(=O)Nc1cccc(F)c1)c1ccccc1 (stereo not drawn),7.8%[11.6 µM],4.0%,-28.3%,12.0%
O=S(=O)(c1ccc(Br)cc1)n1c(Cc2ccccc2)nc2ccccc21,-1.0%,-7.1%,?,-14.8%
CC(C)OC(=O)CSc1nnc(-c2cnccn2)n1-c1ccc(Cl)cc1,1.2%,?,14.7µM*,0.1%
O=C(N/N=C\c1ccc(Cl)cc1Cl)c1sccc1-n1cccc1,-6.7%,-19.1%,?,-7.9%
COc1ccc(CCN(C)C2CCCN(S(=O)(=O)c3ccccc3F)C2)cc1OC (stereo not drawn),-5.7%,?,13.1µM*,-2.1%
COC(=O)C1=C(c2cccc(OCc3ccccc3)c2)C[C@@H]2CC[C@H]1N2C(=O)NCc1ccc(C(C)(C)C)cc1,-8.2%,3.7µM*,?,-1.5%
Cc1ccc(CN2C(=O)C(F)(F)Oc3ccccc32)cc1,36.8%,.,.,.
Cc1onc(-c2ccccc2)c1C(=O)NCc1ccccn1,18.7%,?,.,-0.8%
CCOc1ccc(NC(=O)CN(C)C(=O)c2ccc(COc3ccccc3)o2)cc1OCC,-0.2%,-14.4%,?,2.0%
COc1ccc(-c2csc3nc(C)nc(N4CCN(C(C)=O)CC4)c23)cc1OC,4.1%,4.15µM*,4.6%,-0.8%
O=C(Cn1ncc2c(=O)oc3ccccc3c21)N1CCc2ccccc2C1,-6.4%,8.4%,34.8%,-1.8%
CCCn1nnnc1SCC(=O)N1CCCCC1,2.0%,38.0%,?,-1.6%
O=C(Nc1c(-c2ccccc2)nc2ccccn12)c1ccccc1,-5.6%,?,-29.6%,2.9%
CCOC(=O)CSc1nc2sc(C)c(C)c2c(=O)n1C,8.1%,-12.8%,-11.4%,-0.2%
O=C(c1cccc(Br)c1)N1CCCC1,-2.1%,.,18.8%,-1.1%
O=C(CCn1cnc2ccccc21)N=Nc1c(O)[nH]c2ccccc12,7.9%,-12.2%,-12.1%,-1.5%
O=C(Cn1c2[n+](c3ccc(C(F)(F)F)cc31)CCCCC2)Nc1ccccc1,-11.4%,?,?,8.6%
CC(C)Cn1c(N)c(C(=O)COC(=O)C2Cc3ccccc3CN2S(C)(=O)=O)c(=O)n(C)c1=O (stereo not drawn),1.3%,11.7µM*,?,-5.0%
C=CCOc1cccc(C2/C(=C(\O)c3ccc4c(c3)OCCO4)C(=O)C(=O)N2Cc2cccnc2)c1 (stereo not drawn),-0.9%,3.2%,?,24.7%
CCS(=O)(=O)N1Cc2ccccc2CC1C(=O)OCC(=O)N(C(C)C)C(C)C (stereo not drawn),5.1%,?,9.28µM*,1.2%
CC1CCN(C(=O)Cn2c(SCC(=O)Nc3nccs3)nc3ccccc32)CC1,-7.5%,-29.7%,-28.8%,9.0%
COC(=O)[C@@]12CCCCN1[C@H](c1ccc(-c3ccc(F)cc3)cc1)[C@H]1C(=O)N(C)C(=O)[C@H]12,-4.4%,.,.,-45.2%
